Active and inactive are the calls of the source. Unless noted, how the calls were made is not given here.
Columns and labels:
[1] = anti-His antibody binders, primary screen, artefact control for SMM control protein annotation, biochemical, small-molecule microarray, 635 nm fluorescence (AID 1128); conditions: anti-His Alexa647 antibody binding, higher = more signal;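 further: score merges feature fluorescence with signal-to-noise for each printed compound spot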
[2] = tested on: Human papillomavirus type 1a E7 protein (residues 1-88); assay: HPV1a E7 small-molecule binders, primary screen, biochemical, small-molecule microarray, residues 1-88, 635 nm (AID 1129); conditions: small-molecule microarray binding, fluorescence 635 nm; higher = more signal
[3] = target: Focal adhesion kinase 1 (Homo sapiens) (UniProt Q05397); assay: small-molecule microarray binders of FAK, primary screen, biochemical, 635/667 nm fluorescence, BSA, DTT (AID 1130); conditions: PTK2 binding, 635 nm fluorescence, higher = more signal;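 further: composite of spot emission at 667 nm and signal to noise over triplicate slides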
Chain of Focal adhesion kinase 1 (Homo sapiens) (Q05397 whole entry, looked up): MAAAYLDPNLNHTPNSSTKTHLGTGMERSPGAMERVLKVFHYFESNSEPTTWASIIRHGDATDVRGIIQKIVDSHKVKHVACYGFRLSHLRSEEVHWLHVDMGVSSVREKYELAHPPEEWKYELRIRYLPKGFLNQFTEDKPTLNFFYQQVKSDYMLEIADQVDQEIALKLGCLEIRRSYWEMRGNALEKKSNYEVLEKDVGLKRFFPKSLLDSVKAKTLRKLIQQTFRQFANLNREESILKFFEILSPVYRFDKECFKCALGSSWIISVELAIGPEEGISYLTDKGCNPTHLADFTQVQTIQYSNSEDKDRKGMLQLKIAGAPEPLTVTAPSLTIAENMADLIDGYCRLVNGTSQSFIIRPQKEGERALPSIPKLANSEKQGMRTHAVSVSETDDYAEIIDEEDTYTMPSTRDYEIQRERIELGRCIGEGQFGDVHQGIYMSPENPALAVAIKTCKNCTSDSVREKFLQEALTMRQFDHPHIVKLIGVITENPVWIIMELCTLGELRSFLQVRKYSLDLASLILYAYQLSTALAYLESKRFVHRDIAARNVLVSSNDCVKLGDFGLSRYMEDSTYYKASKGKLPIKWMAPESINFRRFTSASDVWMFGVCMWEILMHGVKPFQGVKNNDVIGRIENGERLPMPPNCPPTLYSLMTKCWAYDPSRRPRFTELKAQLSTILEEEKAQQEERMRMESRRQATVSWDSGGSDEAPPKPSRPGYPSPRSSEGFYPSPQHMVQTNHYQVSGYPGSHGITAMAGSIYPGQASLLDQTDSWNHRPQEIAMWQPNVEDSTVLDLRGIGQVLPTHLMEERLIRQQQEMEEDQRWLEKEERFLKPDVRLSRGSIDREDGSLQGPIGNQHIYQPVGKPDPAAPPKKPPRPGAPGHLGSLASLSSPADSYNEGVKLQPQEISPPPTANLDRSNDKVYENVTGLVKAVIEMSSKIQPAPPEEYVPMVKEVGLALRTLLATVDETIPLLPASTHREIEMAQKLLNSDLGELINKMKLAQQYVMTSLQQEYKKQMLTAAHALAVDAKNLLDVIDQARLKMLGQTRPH

[4] = tested on: Fibrinogen (Alexa647-labelled); assay: fibrinogen binders on compound microarrays, profiling panel, artefact control for SMM control-protein annotation, biochemical, small-molecule microarray, 635/667 nm fluorescence (AID 1131); conditions: fibrinogen-A647 binding fluorescence, higher = more signal;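 further: z-score merges 667 nm fluorescence with per-spot signal-to-noise over triplicate slides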
[5] = target: Follistatin (Homo sapiens) (UniProt P19883); assay: follistatin binders on small-molecule microarrays, primary screen, biochemical, small-molecule microarray, 635/667 nm fluorescence (AID 1132); conditions: FST binding, 635 nm fluorescence, higher = more signal
Chain of Follistatin (Homo sapiens) (P19883 whole entry, looked up): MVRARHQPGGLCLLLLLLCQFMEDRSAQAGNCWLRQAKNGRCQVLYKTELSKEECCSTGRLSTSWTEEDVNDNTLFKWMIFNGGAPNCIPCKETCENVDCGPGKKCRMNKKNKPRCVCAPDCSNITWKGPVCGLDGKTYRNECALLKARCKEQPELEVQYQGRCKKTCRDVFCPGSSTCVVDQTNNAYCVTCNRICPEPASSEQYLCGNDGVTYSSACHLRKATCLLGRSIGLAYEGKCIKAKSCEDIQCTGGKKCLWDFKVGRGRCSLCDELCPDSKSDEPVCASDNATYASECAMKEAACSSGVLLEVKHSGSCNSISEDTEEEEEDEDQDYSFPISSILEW

[6] = target: Fibroblast growth factor 2 (Homo sapiens) (UniProt P09038); assay: FGF2 binders on small-molecule microarrays, primary screen, biochemical, small-molecule microarray, 635/667 nm fluorescence (AID 1133); conditions: small-molecule microarray binding, FGF2, fluorescence 635/667; higher = more signal
Chain of Fibroblast growth factor 2 (Homo sapiens) (P09038 whole entry, looked up): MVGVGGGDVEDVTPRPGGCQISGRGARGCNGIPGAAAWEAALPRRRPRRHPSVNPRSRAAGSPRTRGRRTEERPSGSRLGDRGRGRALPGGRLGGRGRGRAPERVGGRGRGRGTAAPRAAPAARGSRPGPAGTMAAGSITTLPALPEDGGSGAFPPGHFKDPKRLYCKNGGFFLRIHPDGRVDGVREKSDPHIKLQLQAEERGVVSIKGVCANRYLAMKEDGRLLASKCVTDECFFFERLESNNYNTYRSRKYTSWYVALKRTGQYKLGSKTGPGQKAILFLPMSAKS

[7] = mitochondrial membrane potential change in A549 cells, profiling panel, cell-based, JC-1 fluorescence, basal, 24 h, 100 nL (AID 1138); conditions: higher = more signal;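 further: A549 lung adenocarcinoma cells under basal conditions with no added stimulus; test concentration not given here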
[8] = tested on: Lefty1; assay: Lefty1 binders on small-molecule microarrays, primary screen, biochemical, small-molecule microarray, 635/667 nm fluorescence (AID 1139); conditions: small-molecule microarray binding, fluorescence 635/667; higher = more signal
[9] = tested on: wheat germ agglutinin (Triticum aestivum), Alexa647-labelled; assay: wheat germ agglutinin binders on compound microarrays, profiling panel, artefact control for SMM control-protein annotation, biochemical, small-molecule microarray, 635/667 nm fluorescence (AID 1140); conditions: WGA-A647 binding, 635 nm fluorescence, higher = more signal;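 further: score merges 667 nm feature emission with signal to noise over triplicate slides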
[10] = target: Luciferin 4-monooxygenase (Photinus pyralis) (UniProt P08659); assay: firefly luciferase enzyme inhibitors, primary screen, biochemical, luminescence, purified enzyme, 2006 set (AID 1141); conditions: SteadyGlo luminescence, 30 min, higher = more signal, called active from +8 up or from −8 down;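 further: cell-free assay with purified firefly luciferase at 100 ng per well in PBS; test concentration not given here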
Chain of Luciferin 4-monooxygenase (Photinus pyralis) (P08659 whole entry, looked up): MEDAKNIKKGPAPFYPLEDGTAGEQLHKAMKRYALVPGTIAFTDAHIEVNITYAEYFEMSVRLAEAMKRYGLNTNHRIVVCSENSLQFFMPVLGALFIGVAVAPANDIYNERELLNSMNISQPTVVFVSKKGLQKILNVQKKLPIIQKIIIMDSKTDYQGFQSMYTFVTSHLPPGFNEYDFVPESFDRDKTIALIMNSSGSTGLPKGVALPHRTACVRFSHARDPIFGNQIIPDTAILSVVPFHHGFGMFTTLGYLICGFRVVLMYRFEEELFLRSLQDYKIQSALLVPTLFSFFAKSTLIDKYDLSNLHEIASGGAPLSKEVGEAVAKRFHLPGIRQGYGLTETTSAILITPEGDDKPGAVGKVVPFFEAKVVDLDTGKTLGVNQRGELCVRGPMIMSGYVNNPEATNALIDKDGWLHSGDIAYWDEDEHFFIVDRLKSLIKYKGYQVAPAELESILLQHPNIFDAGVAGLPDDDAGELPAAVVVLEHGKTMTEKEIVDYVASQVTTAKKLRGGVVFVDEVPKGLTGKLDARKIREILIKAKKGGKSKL

[11] = tested on: Wnt5a (protein binding on small-molecule microarray); assay: Wnt5a binders on small-molecule microarray, primary screen, biophysical, 635/667 nm fluorescence (AID 1142); conditions: 635 nm fluorescence, higher = more signal;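 further: fluorescence read at 667 nm with signal to noise per printed feature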
[12] = cell viability in Huh7 cells, primary screen, cytotoxicity control for HCV replication inhibitor project, CellTiter-Glo luminescence, basal, 48 h (AID 1143); conditions: Huh7 HCV replicon, higher = more signal, called active from +8 up or from −8 down;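 further: Huh7 hepatoma cells carrying a hepatitis C replication reporter with no stimulus; test concentration not given here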
[13] = P. aeruginosa biofilm formation inhibitors, primary screen, PAO1 strain, BacTiter-Glo luminescence, LB-PBS (AID 1144); conditions: 12 h, higher = more signal
[14] = CREB reporter modulators without forskolin, primary screen, cell-based, PC12, CRE-LacZ reporter, unstimulated (AID 1145); conditions: no forskolin, luminescence, 4.5 h, higher = more signal, called active from +8 up or from −8 down
[15] = CREB reporter modulators under forskolin, primary screen, cell-based, PC12, CRE-LacZ reporter, forskolin-stimulated (AID 1146); conditions: luminescence, 4.5 h, higher = more signal, called active from +8 up or from −8 down;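 further: PC12 cells with 6xCRE LacZ reporter stimulated by forskolin 10 µM; beta-galactosidase reporter signal reflecting CREB driven transcription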
[16] = target: Streptavidin (Streptomyces avidinii) (UniProt P22629); assay: streptavidin binders on small-molecule microarray, primary screen, artefact control for SMM compound annotation, biophysical, 635/667 nm fluorescence (AID 1147); conditions: streptavidin binding, higher = more signal;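 further: signal reflects streptavidin binding to arrayed compounds as a control protein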
Chain of Streptavidin (Streptomyces avidinii) (P22629 whole entry, looked up): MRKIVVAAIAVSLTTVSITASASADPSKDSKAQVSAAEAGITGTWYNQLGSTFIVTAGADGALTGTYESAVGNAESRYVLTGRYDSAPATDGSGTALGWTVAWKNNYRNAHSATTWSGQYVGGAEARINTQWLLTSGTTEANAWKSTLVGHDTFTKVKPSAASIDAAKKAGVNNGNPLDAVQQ

[17] = small-molecule binders of probe aInhba, primary screen, biochemical, small-molecule microarray, 635/667 nm fluorescence (AID 1148); conditions: higher = more signal;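 further: score merges 667nm spot fluorescence with signal-to-noise for antibody binding to printed compounds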
[18] = target: Torsin-1A (Homo sapiens) (UniProt O14656); assay: torsin A binders from cell lysate, primary screen, small-molecule microarray, wild-type, 635/667 nm (AID 1149); conditions: COS7 hTOR1A-WT lysate, 635 nm fluorescence, higher = more signal
Chain of Torsin-1A (Homo sapiens) (O14656 whole entry, looked up): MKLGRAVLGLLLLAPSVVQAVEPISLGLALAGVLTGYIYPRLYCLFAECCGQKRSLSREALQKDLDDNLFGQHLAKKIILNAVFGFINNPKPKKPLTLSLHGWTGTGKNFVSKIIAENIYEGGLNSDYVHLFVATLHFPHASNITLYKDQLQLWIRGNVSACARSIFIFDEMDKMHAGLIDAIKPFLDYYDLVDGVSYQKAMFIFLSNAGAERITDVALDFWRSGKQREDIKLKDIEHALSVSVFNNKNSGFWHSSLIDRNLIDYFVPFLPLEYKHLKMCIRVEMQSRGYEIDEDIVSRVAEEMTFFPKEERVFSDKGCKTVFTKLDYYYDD

[19] = target: Torsin-1A (Homo sapiens) (UniProt O14656); assay: small-molecule binders of mutant TOR1A in lysate, primary screen, cell lysate, small-molecule microarray, COS7 lysate, 635/667 nm fluorescence (AID 1150); conditions: COS7 hTOR1A mutant lysate, 635 nm fluorescence, higher = more signal;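 further: score pools 667 nm emission and signal to noise measuring lysate protein binding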
[20] = tested on: Sonic hedgehog protein (Shh); assay: small-molecule binders of Shh protein, primary screen, biochemical, small-molecule microarray, 635/667 nm fluorescence (AID 1151); conditions: small-molecule microarray binding, 635 nm fluorescence; higher = more signal;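 further: Shh protein binding to compounds spotted on small-molecule microarray slides; score combines spot fluorescence intensity with signal-to-noise across triplicate slides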

Structure (SMILES) | composite z-score [1] | composite z-score [2] | composite z-score [3] | composite z-score [4] | composite z-score [5] | composite z-score [6] | z-score [7] | composite z-score [8] | composite z-score [9] | z-score [10] | composite z-score [11] | z-score [12] | z-score [13] | z-score [14] | z-score [15] | composite z-score [16] | composite z-score [17] | composite z-score [18] | composite z-score [19] | composite z-score [20]
COC(=O)C1(CC(C)C)C=C2C(=C(c3ccccc3)C(=O)C2C)CN1 (stereo not given) | 1.75 | 0.166 | 0.879 | 0.579 | 0.111 | 0.953 | 0.674 | 0.0364 | 0.663 | 0.53 (inactive) | 0.894 | -0.207 (inactive) | 0.279 (inactive) | 0.966 (inactive) | 1.64 (inactive) | 0.246 | 0.613 | -0.0212 | 1.3 | 1.75
CC[C@@H]1C=C(C(=O)O)[C@H](c2ccccc2)N1S(=O)(=O)c1ccc(C)cc1 | 2.57 | 1.17 | 0.178 | 0.594 | -0.0393 | -0.241 | -0.719 | 0.362 | 1.05 | 1.09 (inactive) | 0.0651 | -0.272 (inactive) | 0.853 (inactive) | -0.676 (inactive) | -0.0818 (inactive) | 0.0128 | -0.197 | 0.474 | 0.518 | -0.313
O=C(O)[C@@H]1C[C@@H]2C(=O)N3CCC[C@H]3C(=O)N2[C@@H]1c1ccc(O)cc1 | 2.3 | 0.258 | 0.251 | -0.0516 | 1.42 | 1.07 | -0.269 | 0.824 | 0.0465 | -0.985 (inactive) | 0.357 | -2.79 (inactive) | 0.235 (inactive) | 0.0205 (inactive) | -1.18 (inactive) | 0.262 | 0.0586 | 0.746 | 0.643 | 1.61
COc1ccc([C@H]2OC[C@@H]3C[C@H](Cc4ccccc4)C(=O)N32)cc1 | 0.606 | 0.358 | 0.0039 | 0.179 | 0.416 | 0.511 | 0.239 | 0.374 | 0.582 | -0.0539 (inactive) | 0.204 | -3.52 (inactive) | 0.305 (inactive) | 1.99 (inactive) | 0.213 (inactive) | -0.371 | -0.0962 | 0.48 | 0.0464 | 0.532
CCOC(=O)C=Cc1cccc(C)c1O | 0.0346 | -0.0448 | 0.617 | 0.252 | 0.208 | 0.0326 | -1.56 | -0.0408 | -0.399 | -9.24 (active) | -0.0909 | -4.73 (inactive) | -1.02 (inactive) | 0.472 (inactive) | -0.631 (inactive) | -0.259 | -0.0375 | 0.299 | 0.777 | 0.219
O=C1N(CCS(=O)(=O)c2ccccc2)c2ccccc2[C@H]2OC(c3ccc(OCCCO)cc3)=N[C@@]12Cc1ccccc1 | 2.15 | 0.936 | 0.548 | 0.587 | 1.54 | 1.75 | 1.08 | 0.476 | 0.943 | -8.53 (active) | 0.636 | -3.51 (inactive) | 0.582 (inactive) | 5.87 (inactive) | -1.86 (inactive) | 0.274 | 0.397 | 1.08 | 1.07 | 1.74
CC(c1ccccc1)C(O)C1C=CC2C(=O)N(C)C(=O)C2N1Nc1ccccc1 (stereo not given) | 1.79 | 1.24 | 0.322 | 1.02 | 0.777 | -0.579 | -0.0184 | -0.17 | 1.21 | 0.206 (inactive) | 0.462 | 0.481 (inactive) | -0.0225 (inactive) | 0.0535 (inactive) | -0.0744 (inactive) | 1.62 | 0.562 | 0.112 | 0.299 | -0.353
COC(=O)[C@@]1(Cc2ccc(OC)cc2)[C@H]2c3cc(C(=O)N4CCCC4)n(CCO)c3C[C@H]2CN1C(=O)c1ccccc1 | 0.603 | 1.18 | 1.05 | 0.875 | 0.113 | -0.2 | -0.117 | -0.539 | 1.03 | 1.01 (inactive) | 0.925 | -0.794 (inactive) | -0.14 (inactive) | 0.773 (inactive) | 1.41 (inactive) | 0.342 | 0.372 | -0.48 | 1.44 | -0.645
Oc1ccc2cc[n+](Cc3cc4c(cc3Br)OCO4)cc2c1 | -0.706 | -1.93 | -0.947 | -1.38 | -0.145 | -0.387 | 0.938 | -1.15 | 0.136 | -1.13 (inactive) | -0.388 | -0.501 (inactive) | -0.23 (inactive) | -0.788 (inactive) | -0.639 (inactive) | -0.909 | -0.224 | -0.896 | -0.49 | -0.598
C=CCN1C(=O)[C@]2(CCS(=O)(=O)c3ccccc3)N=C(c3ccc(OCCCO)cc3)O[C@@H]2c2ccccc21 | 2.73 | 1.23 | 1.29 | 0.891 | 1.31 | 1.47 | 1.3 | 0.825 | 1.19 | -2.23 (inactive) | 0.782 | -3.58 (inactive) | -0.492 (inactive) | 1.8 (inactive) | -1.11 (inactive) | 0.479 | 0.0841 | 0.659 | 0.573 | 1.65
